High-throughput results: PubChem BioAssay, National Center for Advancing Translational Sciences (NCATS)
ELG1 genotoxic: inducers of genotoxicity in HEK293T ELG1-luciferase cells. Potency, µM (series often up to 46 µM), for the others: top-dose activity change, positive = activation, actives largely listed as activators. 330,000 tested, 1.3% active. AID 504466. HEK293T ELG1-luciferase reporter, luminescence, 16 h; note: % of control where 0% means no effect; nearly all actives have a fitted effect of over 60% in size
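HEK293T cells expressing luciferase-tagged ELG1 were treated with compound or DMSO for 16 hr at 37°C. Luciferase activity was then read after 30 min with ONE-Glo at room temperature; rising signal flags genetic stress.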
NPC1 promoter act: activates the NPC1 promoter; Huh7 NPC1 promoter luciferase reporter, 24 h; Potency, µM (top dose mostly 9.22 µM), for the others: at the highest dose activation, actives largely listed as activators; 320,000 tested, 2.4% active; AID 485313; note: % of control where 0% means no effect; nearly all actives have a fitted effect of over 60% in size
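Compounds in DMSO were transferred onto Huh7 NPC1-luciferase reporter cells pre-incubated 2 h; after 24 h at 37 °C, Amplite reagent was dispensed and luminescence recorded 10 min later.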
Rab9 prom act: Rab9 promoter activation. 320,000 tested, 2.8% active. Huh7 Rab9 promoter-luciferase reporter, luminescence, 24 h. Potency, µM (series often up to 9.22 µM), inactives show at the highest dose activation, negative = inhibition, hits mostly activators; note: % of control where 0% means no effect; nearly all actives have a fitted effect of over 60% in size
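Huh7 reporter line, Rab9 promoter upstream of luciferase. Compound exposure 24 h at 37 °C in reduced-serum medium with 10% FBS. Read-out: luminescence.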
SMN2 splice up: SMN2 splice variant enhancement. 210,000 tested, 2.8% active. Potency, µM (series often up to 46.1 µM), without a hit: at the top dose activity change, positive = activation, actives largely listed as activators. HEK293 SMN2-luciferase splicing reporter, luminescence, 30-36 h. AID 1458; note: % of control where 0% means no effect; nearly all actives have a fitted effect of over 55% in size
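qHTS luciferase splicing reporter: luminescence rises when SMN2 exon 7 is included in transfected HEK293 cells. Compound exposure lasted 30-36 h at 37C, with 4.5 mM final sodium butyrate as control, followed by a ONE-Glo read.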
FLuc modulator: inhibits or activates purified firefly luciferase, miR-21 counter-screen; purified FLuc, Km substrates, luminescence inhibition; 360,000 tested, 6.9% active; P08659; Potency, µM (highest dose often 57.5 µM), inactives show top-dose activity change, negative = inhibition, hits mostly inhibitors;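 note: plate controls were vehicle for no effect and reference inhibitor for full effect; nearly all actives have a fitted effect of over 55% in size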
Target sequence (P08659 whole entry, looked up): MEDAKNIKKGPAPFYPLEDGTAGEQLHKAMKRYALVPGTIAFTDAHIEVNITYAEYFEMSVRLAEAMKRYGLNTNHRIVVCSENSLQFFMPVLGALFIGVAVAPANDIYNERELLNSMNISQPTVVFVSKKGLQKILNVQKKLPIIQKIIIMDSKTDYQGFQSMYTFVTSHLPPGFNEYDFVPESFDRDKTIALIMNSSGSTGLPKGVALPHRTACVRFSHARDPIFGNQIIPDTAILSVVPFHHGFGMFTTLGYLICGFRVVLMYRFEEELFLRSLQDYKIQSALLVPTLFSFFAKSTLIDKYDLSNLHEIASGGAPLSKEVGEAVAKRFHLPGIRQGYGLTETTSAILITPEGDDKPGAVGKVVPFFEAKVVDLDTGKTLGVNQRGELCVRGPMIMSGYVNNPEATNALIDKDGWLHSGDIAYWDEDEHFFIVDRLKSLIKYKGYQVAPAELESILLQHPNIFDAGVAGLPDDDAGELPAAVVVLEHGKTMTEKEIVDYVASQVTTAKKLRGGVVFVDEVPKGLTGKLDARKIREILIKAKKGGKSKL
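Biochemical qHTS of compounds, final roughly 60 µM downward over six points, against 10 nM purified firefly luciferase using Km concentrations of substrates (10 uM D-luciferin, 10 uM ATP) in Tris acetate pH 7.5 buffer; luminescence output.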
* marks the source's active call; other numbers are inactive results; u = inconclusive; x = not tested or not shown. Rows were chosen to be rich in hits. Some 7.5% of all compounds tested hit in one or more screens of this group. Calls come from the whole dose curve; as a rule, active = well fitted curve in the direction sought with a large enough effect; inconclusive = small, poorly fitted or top-dose-only effect, or another doubt; inactive = no such curve, though single readings can be large; an effect the other way counts as inactive or inconclusive. Potency is the fitted concentration of half-maximal effect.

SMILES	ELG1 genotoxic	NPC1 promoter act	Rab9 prom act	SMN2 splice up	FLuc modulator
C=CCOc1ccc(/C(O)=C2/C(=O)C(=O)N(CCCn3ccnc3)C2c2cccs2)cc1 (configuration not stated)	4.4%	24.7%	u	2.6%	15.1µM*
COc1cc(C)ccc1OCc1cc(C(=O)NCCN2CCOCC2)no1	u	2.24µM*	3.98µM*	x	10.7µM*
CCN(c1ccc(NS(=O)(=O)c2cc(Cl)ccc2Cl)cc1)C(C)C	4.5%	0.5%	13.1%	-25.3%	-1.8%
CCC(C(=O)N1CCOCC1)n1nc(C)n2c(cc3cc(C)ccc32)c1=O (configuration not stated)	4.5%	-1.1%	3.7%	x	1.0%
CCc1ccccc1NC(=O)c1nc2nc(C)cc(C(F)F)n2n1	x	x	x	-0.1%	2.9%
N#Cc1c(-n2ncnc2-c2ccccc2Cl)sc2c1CCCCC2	x	x	x	-6.1%	1.9µM*
CCN(c1ccc2c(c1)OCO2)S(=O)(=O)c1cc(Br)cc2c1N(C(C)=O)CC2	-5.0%	1.3%	-1.9%	-17.0%	0.0%
C=CCSSSCC=C	x	x	x	-18.6%	x
COc1cccc(/C=N/NC(=O)C(=O)N/N=C/c2cccc(OC)c2O)c1O	1.7%	-33.6%	-22.9%	-36.3%	-0.3%
CC(C)(C)N/N=C/c1c(O)n(-c2ccc(Cl)cn2)c(=O)c2ccccc12	-2.5%	5.9%	3.0%	-18.9%	-4.5%
Cc1nc(-c2ccc(C(=O)Nc3ccc(F)cc3)cc2)cs1	20.6µM*	u	u	7.7%	0.757µM*
COC(=O)c1ccc(C#Cc2ccccc2)o1	13.9%	19.0%	17.4%	x	16.9µM*
COc1ccc(C(=O)NCC(=O)OCC(=O)Nc2cc([N+](=O)[O-])ccc2F)cc1	11.6%	-1.6%	1.3%	-0.6%	23.9µM*
CCc1ccc2oc(-c3cccc(NC(=O)C(C)(C)Oc4ccc(Br)cc4)c3)nc2c1	x	x	x	5.01µM*	2.13µM*
S=c1[nH]nc(-c2ccco2)n1/N=C/C(Cl)=C/c1ccccc1	u	3.55µM*	1.58µM*	x	u
c1ccc(CSc2ncnc3sccc23)cc1	-0.4%	-5.0%	1.9%	-4.2%	-15.7%
CCOc1cccc2sc(=NC(=O)c3ccco3)n(CC(=O)OC)c12	-11.8%	-4.0%	-2.6%	x	-9.0%
CSc1ccc(/C=C/c2nc3ccccc3n2S(=O)(=O)c2ccc(Br)cc2)cc1	x	x	x	0.501µM*	0.0426µM*
CCCSc1ncc(Cl)c(C(=O)Nc2ccc(S(=O)(=O)N3CCCCC3C)cc2)n1 (configuration not stated)	x	x	x	-29.6%	-0.6%
Cc1cccc(NC(=O)Nc2ccc(S(N)(=O)=O)cc2)c1	1.6%	14.2%	11.4%	x	u
Cc1c(C(=O)O)[nH]c2c1C(=O)CC(c1ccc(C(C)(C)C)cc1)C2 (configuration not stated)	u	u	u	x	9.53µM*
CCN(CC)S(=O)(=O)c1cc(C(=O)Oc2cccc(-c3cnc4ccccc4n3)c2)ccc1OC	9.8%	u	u	12.6µM*	-17.1%
CC1=N/C(=C\c2ccc([N+](=O)[O-])cc2)C(=O)N1c1ccc(F)cc1F	-1.0%	-3.9%	-1.3%	x	7.57µM*
Cc1ccc(-c2cn3ccc(C)cc3n2)cc1	x	x	x	0.251µM*	0.151µM*
Cc1nn(C)c2c1c(C(F)(F)F)cc(=O)n2CC(=O)Nc1ccc(F)cc1F	x	x	x	x	-7.0%
SMILES	ELG1 genotoxic	NPC1 promoter act	Rab9 prom act	SMN2 splice up	FLuc modulator
CC(C)(C)c1csc(NC(=O)c2cccs2)n1	u	3.16µM*	3.55µM*	x	10.7µM*
CN(C)c1ccc(N=C/C=C2\N(C)c3ccccc3C2(C)C)cc1	5.1%	21.5%	15.1%	-18.8%	15.1µM*
COc1ccc(CCNC(=O)Cn2c(=O)n(-c3cc(F)ccc3F)c(=O)c3sccc32)cc1OC	-15.0%	-2.5%	1.7%	14.7%	3.5%
CC(=O)Nc1cccc(-c2nc3ccc(NC(C)=O)cc3[nH]2)c1	0.7%	4.3%	-4.5%	-16.2%	15.1µM*
CN(CCC#N)C(=O)COC(=O)c1ccccc1C(=O)c1ccc(Cl)c([N+](=O)[O-])c1	-8.7%	-14.5%	-2.3%	u	1.1%
CC[C@@H](C)C(C(=O)N1CCN(C(=O)OC(C)(C)C)CC1)n1cc(-c2cn([C@@H](C)C(=O)N3CCN(C(=O)OC(C)(C)C)CC3)nn2)nn1 (some centres not stated)	-2.3%	-0.6%	-1.9%	x	1.3%
O=C(COc1ccccc1-c1ccccc1)c1ccccc1	1.3%	4.8%	4.9%	-11.5%	-16.9%
CC(=O)Nc1ccc(S(=O)(=O)Nc2cccc(-c3ccc(N4CCCCCC4)nn3)c2)cc1	x	x	x	x	4.78µM*
CCCN(C(=O)c1cccs1)c1nnc(-c2ccncc2)s1	-2.5%	11.5%	24.0%	3.3%	u
CCOC(=O)c1c(-c2ccccc2)oc2ccc(N(C(C)=O)S(=O)(=O)c3ccc(C)cc3)cc12	x	x	x	7.4%	0.2%
COCCNC(=O)C(=O)Nc1ccc2c(c1)N(S(=O)(=O)c1cccs1)CCC2	3.2%	-24.8%	-21.7%	x	1.6%
COc1ccccc1N1CCN(S(=O)(=O)c2c(C)sc3ncn(CC(=O)Nc4cccc(Cl)c4)c(=O)c23)CC1	x	x	x	-0.8%	1.9%
COc1ccc(C(=O)Oc2ccc(/C=N/Nc3ccc(Cl)c(C(=O)O)c3)cc2OC)cc1	9.7%	u	u	x	u
Cc1cc(C)c2c(N)c(C(=O)N/N=C/c3cccs3)sc2n1	u	1.78µM*	1.58µM*	x	u
CN(Cc1ccccc1)C(=O)Cc1ccccc1	4.5%	-1.6%	1.7%	x	-2.4%
COC(=O)C(C)Oc1ccc(-c2nccc(-c3ccc(F)cc3)n2)cc1 (configuration not stated)	3.6%	7.4%	0.0%	x	15.1µM*
O=C(Nc1ncn[nH]1)c1cccc(F)c1	2.0%	-1.6%	-1.5%	x	-0.1%
O=C(COCc1cc(-c2ccc3c(c2)OCO3)on1)Nc1cccnc1	2.4%	-4.7%	-0.9%	x	21.3µM*
O=C(COC(=O)c1cccnc1Cl)c1ccc(F)cc1	7.5%	1.7%	1.0%	14.1%	3.01µM*
COc1ccc(/C=C(/C(=O)c2cccs2)N2C=CC=CC2=C(C#N)C#N)cc1	u	-10.8%	0.7%	x	13.5µM*
Cc1ccc2oc(C(=O)Nc3nnc(CC(C)C)s3)cc(=O)c2c1	x	x	x	10.6%	u
Cc1cccc(/C=C2\Sc3ccc(C(=O)N4CCC(C(N)=O)CC4)cc3N(C)C2=O)c1	-9.2%	-20.4%	-5.9%	x	19µM*
Cc1ccc(Nc2nc(/N=C/N(C)C)n[nH]2)cc1C	5.6%	u	u	u	23.9µM*
Cc1ccc(O)c(C(=O)CC(=O)c2ccc(Cl)cc2)c1	u	15.2%	u	x	23.9µM*
Clc1ncccc1-c1nc2ccccc2s1	u	26.3%	-2.4%	x	15.1µM*
